In PubChem BioAssay (NCATS):
Results filed as inconclusive are left out. The source made the active and inactive calls. Calls follow the shape of the dose curve; as a rule, active = well fitted inhibition curve with a large enough effect; inconclusive = small, poorly fitted or top-dose-only effect; inactive = flat fitted curve, though single readings scatter.

Key:
Test in all cases: Cytotoxic Profiling of Annotated Libraries Using Quantitative High-Throughput Screening (AID 1296008); also: nearly all actives have a fitted effect of over 60% in size
Conditions in all cases: Five cell lines viability, CellTiter-Glo ATP luminescence, 48-72 h; max response: hits give low values
CRL-7250 = normal cell line; test system: CRL-7250
Summary of the method: (§1)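 Cells exposed to compounds for 48 or 72 hr at 37 degrees Celsius. Viability read as ATP-coupled luminescence with CellTiter-Glo after 10 min at room temperature.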

HEK293 = test system: HEK293
Summary of the method: as §1

HaCat = test system: HaCat
Summary of the method: as §1

Measured: max response
% is scaled to controls: 0 for no effect and ±100 for the full control effect.

CC(=O)OCCC(C)CCC1C(C)(O)CCC2C(C)(C)CCCC21C (stereo not drawn)
inactive: CRL-7250 -8.91% | HEK293 | HaCat -0.371%

OCCc1ccc(O[C@@H]2O[C@H](CO)[C@@H](O)[C@H](O)[C@H]2O)c(O)c1
inactive: CRL-7250 1.68% | HEK293 | HaCat

CC1CCCC2OC2C(=O)c2c(O)cc(O)cc2CC(=O)O1 (stereo not drawn)
inactive: CRL-7250 -0.57% | HEK293 | HaCat -2.51%

CCOC(=O)Nc1nc2ccccc2[nH]1
inactive: CRL-7250 3.6% | HEK293 | HaCat -2.18%

C=CC(C)(C)O[C@@H]1O[C@H](CO[C@@H]2OC[C@](O)(CO)[C@H]2O)[C@@H](O)[C@H](O)[C@H]1O
inactive: CRL-7250 -2.3% | HEK293 | HaCat

C=C1CC[C@H]2[C@@](C)(CCC(O)[C@@]2(C)CO)[C@@H]1C/C=C(/C(=O)O)C(O)CO (stereo partly drawn)
inactive: all assays above

C=C(C)[C@H]1C[C@@H](O)C(=C)CC[C@@H](O)C(=C)[C@@H](O)C1
inactive: CRL-7250 -0.626% | HEK293 | HaCat

COC(=O)C12C(=O)C(C)=C(O)C1(C)C(C)=CC1C34CCC(OC3=O)C(C)(C)C4CCC12C (stereo not drawn)
inactive: CRL-7250 -4.32% | HEK293 | HaCat 1.85%

CCOC(=O)[C@H]1O[C@@H]1C(=O)N[C@@H](CC(C)C)C(=O)NCCC(C)C
inactive: all assays above

C/C(=C/CO)CC[C@@H]1[C@@]2(C)CCC[C@](C)(C(=O)O)C2CC[C@@]1(C)O (stereo partly drawn)
inactive: CRL-7250 2.67% | HEK293 | HaCat

C[C@@H]1O[C@@H](O[C@@H]2[C@@H](O)[C@@H](O)[C@H](O[C@@H]3[C@@H](O)[C@@H](O[C@]4(CO)O[C@H](CO)[C@@H](O)[C@@H]4OC(=O)/C=C/c4ccc(O)cc4)O[C@H](CO)[C@H]3OC(=O)/C=C/c3ccc(O)cc3)O[C@H]2C)[C@H](O)[C@H](O)[C@H]1O
inactive: CRL-7250 -4.29% | HEK293 | HaCat 1.83%
